According to PubChem BioAssay AID2104 (National Center for Advancing Translational Sciences (NCATS), 2009):
Results filed as inconclusive are left out. Calls of active or inactive are those of the source. Calls follow the shape of the full dose curve.

Molecular target: Thyrotropin receptor (Homo sapiens) (UniProt P16473)
Assay: Secondary Concentration-Response Assay for Agonists of the Thyroid Stimulating Hormone Receptor: ELISA Activity Detection
Conditions: HEK293-TSHR cells, cAMP ELISA luminescence, 1 h
Source text: NIH Chemical Genomics Center [NCGC] NIH Molecular Libraries Screening Centers Network [MLSCN] MLSCN Grant: 1 X01 MH080680-01 PI Name: Dr. Marvin Gershengorn, NIH NCGC Assay Overview: Confirmation of Thyroid Stimulating Hormone Receptor Agonists TSH is an alpha/beta heterodimeric glycoprotein hormone secreted from the anterior pituitary gland which belongs to the glycoprotein hormone family. The actions of TSH are mediated by a seven-transmembrane receptor, which upon TSH binding couples preferentially to the G-alpha (s) protein (Gs), resulting in activation of adenylate cyclase and increase in cyclic adenosine 3', 5' monophosphate (cAMP). The TSH receptor (THSR) is mainly expressed in thyroid follicular cells and regulates their growth and function. Recombinant TSH is used to activate TSHR in patients with thyroid cancer receiving thyroid hormone suppression therapy and to screen for residual tumor after surgery, but it is expensive and must be administered intramuscularly. An orally active small molecule TSHR agonist would serve as an invaluable research tool for studying TSHR pharmacology and physiology, and would have multiple advantages in therapeutic settings. However, no selective small molecule agonist of the TSH receptor exists, and no small molecule screen for TSHR agonists has ever been reported. A confirmatory assay of putative TSHR agonists was conducted on a HEK 293 cell line stably expressing the TSHR, using an orthogonal detection technology to measure cAMP stimulation: an ELISA based cAMP competition assay using cAMP-Screen Direct System (Applied Biosystems, Foster City , CA).
NCGC Assay Protocol Summary: HEK 293 cells expressing TSHR were cultured for 24 h before incubation for 1 h in serum-free DMEM containing 1 mM 3-isobutyl-1-methylxanthine (IBMX) (SIGMA) and small molecule ligands in a humidified 5% CO2 incubator at 37C. Following aspiration of the medium, cells were lysed using lysis buffer of the cAMP-Screen DirectTM System (Applied Biosystems). The cAMP content of the cell lysate was determined using the method described in the manufacturer#s protocol. An enzyme substrate with a luminescent enhancer generates glow light emission kinetics. Light signal intensity, which is inversely proportional to the cAMP level in the sample, is measured in a luminometer (Perkin Elmer, 1420 Multilabel, Victor 3) for 3 seconds/well 30 min after substrate addition. Potencies (i.e., EC50) of the ligands were obtained from dose-response curves by data analysis with GraphPad Prism 4 software for Windows.

Chain of Thyrotropin receptor (Homo sapiens) (P16473 whole entry, looked up): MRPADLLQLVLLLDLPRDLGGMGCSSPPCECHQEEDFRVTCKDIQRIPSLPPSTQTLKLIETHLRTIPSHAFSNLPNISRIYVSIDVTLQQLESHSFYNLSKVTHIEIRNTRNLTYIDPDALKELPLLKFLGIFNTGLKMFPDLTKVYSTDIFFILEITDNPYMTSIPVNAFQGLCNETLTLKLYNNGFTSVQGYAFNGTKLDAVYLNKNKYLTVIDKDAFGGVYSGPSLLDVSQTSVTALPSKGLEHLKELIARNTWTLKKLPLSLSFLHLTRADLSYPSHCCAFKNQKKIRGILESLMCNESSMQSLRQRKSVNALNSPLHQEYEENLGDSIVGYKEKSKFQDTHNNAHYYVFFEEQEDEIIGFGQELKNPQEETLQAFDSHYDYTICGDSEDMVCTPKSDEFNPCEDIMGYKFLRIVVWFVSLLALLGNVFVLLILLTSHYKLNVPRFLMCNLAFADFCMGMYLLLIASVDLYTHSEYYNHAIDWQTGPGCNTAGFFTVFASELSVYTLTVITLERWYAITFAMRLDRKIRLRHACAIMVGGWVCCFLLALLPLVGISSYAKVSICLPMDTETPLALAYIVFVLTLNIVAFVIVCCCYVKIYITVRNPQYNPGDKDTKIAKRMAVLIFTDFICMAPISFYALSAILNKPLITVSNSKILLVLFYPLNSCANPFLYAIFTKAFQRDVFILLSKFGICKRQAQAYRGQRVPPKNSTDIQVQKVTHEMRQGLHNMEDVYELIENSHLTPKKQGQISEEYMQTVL

**Q.** How did the outcome turn out when `COc1ccc(C2Nc3ccccc3C(=O)N2Cc2ccco2)cc1COc1ccccc1` (stereo unspecified) was run?
**A.** The outcome was “inactive”.

**Q.** `COc1ccc(C2Nc3ccccc3C(=O)N2CCO)cc1COc1ccc(NC(C)=O)cc1` (stereo unspecified) was tested. Which outcome did it give?
**A.** Its outcome is “inactive”.

**Q.** Which Potency does the source give for `COc1ccc(-c2nc3cccc(O)c3c(=O)n2Cc2ccccc2)cc1COc1ccc(NC(C)=O)cc1` here?
**A.** The Potency was 550 nM (active).

**Q.** Which outcome does the source give for `COc1ccc(C2NC(=O)c3ccccc3N2)cc1COc1ccc(NC(C)=O)cc1` (stereo unspecified) here?
**A.** The outcome was “inactive”.

**Q.** `COc1ccc(C2Nc3cccc(O)c3C(=O)N2Cc2ccccc2)cc1` (stereo unspecified) was tested. Which outcome did it give?
**A.** The outcome was “inactive”.

**Q.** For `COc1ccc(C2Nc3ccc(O)cc3C(=O)N2Cc2ccccc2)cc1COc1ccc(NC(C)=O)cc1` (stereo unspecified), which Potency is on record?
**A.** Its Potency is 330 nM (active).

**Q.** With `COc1ccc(C2Nc3cccc(O)c3C(=O)N2Cc2ccccc2)cc1CSc1ccc(NC(C)=O)cc1` (stereo unspecified) as the molecule, how does the Potency read?
**A.** The Potency was 18 nM (active).

**Q.** How did the Potency turn out when `COc1ccc(C2Nc3ccccc3C(=O)N2Cc2ccccc2)cc1CSc1ccc(NC(C)=O)cc1` (stereo unspecified) was run?
**A.** The Potency was 80 nM (active).

**Q.** How did the Potency turn out when `COc1ccc(C2Nc3cccc(F)c3C(=O)N2Cc2ccccc2)cc1COc1ccc(NC(C)=O)cc1` (stereo unspecified) was run?
**A.** The Potency was 280 nM (active).

**Q.** `COc1ccc(C2Nc3ccccc3C(=O)N2CCc2ccccc2)cc1COc1ccc(NC(C)=O)cc1` (stereo unspecified) was tested. Which Potency did it give?
**A.** Its Potency is 430 nM (active).

**Q.** With `COCc1cc(C2Nc3ccccc3C(=O)N2Cc2ccccc2)ccc1OC` (stereo unspecified) as the molecule, how does the outcome read?
**A.** Its outcome is “inactive”.

**Q.** How did the Potency turn out when `COc1ccc(-c2nc3ccccc3c(=O)n2Cc2ccco2)cc1COc1ccc(NC(C)=O)cc1` was run?
**A.** The Potency was 930 nM (active).

**Q.** For `CCCCN1C(=O)c2ccccc2NC1c1ccc(OC)c(COc2ccc(NC(C)=O)cc2)c1` (stereo unspecified), which Potency is on record?
**A.** The Potency was 830 nM (active).

**Q.** `O=C1c2ccccc2NC(c2ccccc2)N1Cc1ccco1` (stereo unspecified) was tested. Which outcome did it give?
**A.** The outcome was “inactive”.

**Q.** How did the Potency turn out when `COc1ccc(C2Nc3cccc(NS(C)(=O)=O)c3C(=O)N2Cc2ccccc2)cc1COc1ccc(NC(C)=O)cc1` (stereo unspecified) was run?
**A.** Its Potency is 980 nM (active).

**Q.** For `COc1ccc(C2Nc3ccccc3C(=O)N2Cc2ccccc2)cc1COc1cccc(F)c1` (stereo unspecified), which outcome is on record?
**A.** Its outcome is “inactive”.

**Q.** How did the Potency turn out when `COc1ccc(-c2nc3ccccc3c(=O)n2Cc2ccccc2)cc1COc1ccc(NC(C)=O)cc1` was run?
**A.** The Potency was 960 nM (active).

**Q.** With `COc1ccc(C2Nc3cccc(O)c3C(=O)N2Cc2ccccc2)cc1COc1ccc(NC(C)=O)cc1` (stereo unspecified) as the molecule, how does the Potency read?
**A.** Its Potency is 90 nM (active).

**Q.** For `COc1ccc(C2Nc3ccccc3C(=O)N2CCCN(C)C)cc1COc1ccc(NC(C)=O)cc1` (stereo unspecified), which outcome is on record?
**A.** Its outcome is “inactive”.

**Q.** With `COc1ccc(C2Nc3ccccc3C(=O)N2Cc2ccccc2)cc1COc1ccc(C#N)cc1` (stereo unspecified) as the molecule, how does the outcome read?
**A.** Its outcome is “inactive”.

**Q.** For `COc1ccc(C2Nc3ccccc3C(=O)N2Cc2ccccc2)cc1COc1ccc(NC(C)=O)cc1` (stereo unspecified), which Potency is on record?
**A.** The Potency was 290 nM (active).
